Measurements reported in PubChem BioAssay (NCATS).
Results filed as inconclusive are left out. The source made the active and inactive calls. Calls follow the shape of the dose curve; as a rule, active = well fitted cell-killing curve with a large enough effect; inconclusive = small, poorly fitted or top-dose-only effect, or effect the other way; inactive = flat fitted curve, though single readings scatter.

How the values were obtained:
Test in all cases: Primary qHTS to identify gynecologic anti-cancer compounds using libraries of approved drugs and bioactive compounds (AID 1345084); also: nearly all actives have a fitted effect of over 55% in size
[1] = tested on: C33A; conditions: Gynecologic cancer cell panel viability, ATPlite luminescence, 48 h; series mostly up to 57.5 µM
Method in brief: (§1)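 Cells, 1,000 per well, plated 16 h, then exposed 48 h at 37 C to compounds. Viability by ATPlite luminescence after 15 min at room temperature.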

[2] = tested on: CAOV3; conditions: Gynecologic cancer cell panel viability, ATPlite luminescence, 48 h; series mostly up to 57.5 µM
Method in brief: as §1

[3] = tested on: CASKI; conditions: Gynecologic cancer cell panel viability, ATPlite luminescence, 48 h; series mostly up to 57.5 µM
Method in brief: as §1

[4] = tested on: Es-2; conditions: Gynecologic cancer cell panel viability, ATPlite luminescence, 48 h; series mostly up to 57.5 µM
Method in brief: as §1

[5] = tested on: HeLa; conditions: Gynecologic cancer cell panel viability, ATPlite luminescence, 48 h; series mostly up to 57.5 µM
Method in brief: as §1

[6] = tested on: Hek293T; conditions: Gynecologic cancer cell panel viability, ATPlite luminescence, 48 h, control line for the selectivity index; series mostly up to 57.5 µM
Method in brief: as §1

[7] = tested on: JEG-3; conditions: Gynecologic cancer cell panel viability, ATPlite luminescence, 48 h; series mostly up to 57.5 µM
Method in brief: as §1

[8] = tested on: OV90; conditions: Gynecologic cancer cell panel viability, ATPlite luminescence, 48 h; series mostly up to 57.5 µM
Method in brief: as §1

[9] = tested on: PA-1; conditions: Gynecologic cancer cell panel viability, ATPlite luminescence, 48 h; series mostly up to 57.5 µM
Method in brief: as §1

[10] = tested on: SKOV3; conditions: Gynecologic cancer cell panel viability, ATPlite luminescence, 48 h; series mostly up to 57.5 µM
Method in brief: as §1

[11] = tested on: Tov-21-G; conditions: Gynecologic cancer cell panel viability, ATPlite luminescence, 48 h; series mostly up to 57.5 µM
Method in brief: as §1

[12] = tested on: Tov112D; conditions: Gynecologic cancer cell panel viability, ATPlite luminescence, 48 h; series mostly up to 57.5 µM
Method in brief: as §1
% is scaled to controls: 0 for no effect and ±100 for the full control effect.

CC1(C)CCC[C@]2(C)[C@H]3CC(=O)O[C@]3(C)CC[C@@H]12
inactive: Potency [1] | Potency [2] | Potency [3] | Potency [4] | Potency [5] | Potency [6] | Potency [7] | Potency [8] | Potency [9] | Potency [10] | Potency [11] | Potency [12]

COc1cc(C2Oc3c(OC)cc(CCCO)cc3C2CO)ccc1O[C@H]1O[C@H](C)[C@@H](O)[C@H](O)[C@@H]1O (stereo partly drawn)
inactive: Potency [1] | Potency [2] | Potency [3] | Potency [4] | Potency [5] | Potency [6] | Potency [7] | Potency [8] | Potency [9] | Potency [10] | Potency [11] | Potency [12]

CC(=O)OC1C(c2ccccc2)CCC(c2ccccc2)C1OC(C)=O (stereo not drawn)
inactive: Potency [1] | Potency [2] | Potency [3] | Potency [4] | Potency [5] | Potency [6] | Potency [7] | Potency [8] | Potency [9] | Potency [10] | Potency [11] | Potency [12]

Cc1ccc(NC(=O)C(=O)NC2CC(C)(C)NC(C)(C)C2)cc1
inactive: Potency [1] | Potency [2] | Potency [3] | Potency [4] | Potency [5] | Potency [6] | Potency [7] | Potency [8] | Potency [9] | Potency [10] | Potency [11] | Potency [12]

C[C@@H]1O[C@@H](O[C@H]2[C@H](OC(=O)[C@]34CCC(C)(C)C[C@H]3C3=CCC5[C@@]6(C)C[C@H](O)[C@H](O[C@@H]7O[C@H](CO)[C@@H](O)[C@H](O)[C@H]7O)[C@@](C)(CO)C6[C@H](O)C[C@@]5(C)[C@]3(C)C[C@H]4O)OC[C@H](O)[C@@H]2O)[C@H](O)[C@H](O)[C@H]1O[C@@H]1OC[C@@H](O)[C@H](O[C@H]2OC[C@](O)(CO)[C@H]2O)[C@H]1O (stereo partly drawn)
inactive: activity change, negative = cytotoxicity [1] 6.39% [at 6.55 µM] | activity change, negative = cytotoxicity [2] 27.3% [at 6.55 µM] | activity change, negative = cytotoxicity [3] -4.03% [at 6.55 µM] | activity change, negative = cytotoxicity [4] 1.52% [at 6.55 µM] | activity change, negative = cytotoxicity [5] 19.6% [at 6.55 µM] | activity change, negative = cytotoxicity [6] -3.35% [at 6.55 µM] | activity change, negative = cytotoxicity [7] 13.7% [at 6.55 µM] | activity change, negative = cytotoxicity [8] -6.86% [at 6.55 µM] | activity change, negative = cytotoxicity [9] 24.7% [at 6.55 µM] | activity change, negative = cytotoxicity [10] 19.1% [at 6.55 µM] | activity change, negative = cytotoxicity [11] 8.26% [at 6.55 µM] | activity change, negative = cytotoxicity [12] 8.3% [at 6.55 µM]

N#C[C@@H]1CCCN1C(=O)CNC12CC3CC(CC(O)(C3)C1)C2
inactive: Potency [1] | Potency [2] | Potency [3] | Potency [4] | Potency [5] | Potency [6] | Potency [7] | Potency [8] | Potency [9] | Potency [10] | Potency [11] | Potency [12]

COc1cc2occc2c(O[C@@H]2O[C@H](CO)[C@@H](O)[C@H](O)[C@H]2O)c1CCC(=O)O
inactive: Potency [1] | Potency [2] | Potency [3] | Potency [4] | Potency [5] | Potency [6] | Potency [7] | Potency [8] | Potency [9] | Potency [10] | Potency [11] | Potency [12]

COC1C(CO)OC(n2cnc3c(=O)[nH]cnc32)C1O (stereo not drawn)
inactive: Potency [1] | Potency [2] | Potency [3] | Potency [4] | Potency [5] | Potency [6] | Potency [7] | Potency [8] | Potency [9] | Potency [10] | Potency [11] | Potency [12]

CC1CC(O)C2(OC1=O)OC1C(O)C3C4CCC5CC(OC6OC(CO)C(O)C(O)C6OC6OC(C)C(O)C(O)C6O)CCC5(C)C4CCC3(C)C1C2C (stereo not drawn)
inactive: Potency [1] | Potency [2] | Potency [3] | Potency [4] | Potency [5] | Potency [6] | Potency [7] | Potency [8] | Potency [9] | Potency [10] | Potency [11] | Potency [12]

CC(=O)N[C@@H](CCCCN)C(=O)N(C)[C@@H](CC(C)C)C(=O)N[C@H](C(=O)N(C)[C@@H](Cc1ccccc1)C(=O)N[C@H](Cc1ccccc1)C(N)=O)C(C)C
inactive: activity change, negative = cytotoxicity [1] 18.7% [at 6.55 µM] | activity change, negative = cytotoxicity [2] 6.22% [at 6.55 µM] | activity change, negative = cytotoxicity [3] 2.04% [at 6.55 µM] | activity change, negative = cytotoxicity [4] -0.643% [at 6.55 µM] | activity change, negative = cytotoxicity [5] 16.5% [at 6.55 µM] | activity change, negative = cytotoxicity [6] 8.12% [at 6.55 µM] | activity change, negative = cytotoxicity [7] -0.179% [at 6.55 µM] | activity change, negative = cytotoxicity [8] -1.74% [at 6.55 µM] | activity change, negative = cytotoxicity [9] 7.96% [at 6.55 µM] | activity change, negative = cytotoxicity [10] 0% [at 6.55 µM] | activity change, negative = cytotoxicity [11] 3.25% [at 6.55 µM] | activity change, negative = cytotoxicity [12] 6.63% [at 6.55 µM]

COC(=O)N(C)c1c(N)nc(-c2nn(Cc3ccccc3F)c3ncccc23)nc1N
inactive: Potency [1] | Potency [2] | Potency [3] | Potency [4] | Potency [5] | Potency [6] | Potency [7] | Potency [8] | Potency [9] | Potency [10] | Potency [11] | Potency [12]

OC/C=C/c1ccc(O[C@@H]2O[C@H](CO)[C@@H](O)[C@H](O)[C@H]2O)cc1
inactive: Potency [1] | Potency [2] | Potency [3] | Potency [4] | Potency [5] | Potency [6] | Potency [7] | Potency [8] | Potency [9] | Potency [10] | Potency [11] | Potency [12]

CC(C)(C)NC(=O)[C@@H](c1cccnc1)N(C(=O)c1ccco1)c1ccc(C(C)(C)C)cc1
inactive: Potency [1] | Potency [2] | Potency [3] | Potency [4] | Potency [5] | Potency [6] | Potency [7] | Potency [8] | Potency [9] | Potency [10] | Potency [11] | Potency [12]

Cc1cc(Cl)ccc1COc1ccnn1-c1cc(C(=O)O)ccn1
inactive: Potency [1] | Potency [2] | Potency [3] | Potency [4] | Potency [5] | Potency [6] | Potency [7] | Potency [8] | Potency [9] | Potency [10] | Potency [11] | Potency [12]
